# MITF inh = MITF inhibitors, primary screen, biochemical, AlphaScreen, human; Microphthalmia-associated transcription factor (Homo sapiens), O75030; AlphaScreen MITF homodimerization, bead proximity signal; inhibition, % at 2.6 µM; 0.91% of 650,000 active; in the data active = inhibition above about 50%;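 note: 0% = vehicle wells with protein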
# FBW7 act = FBW7 E3 ligase activators, primary screen, biochemical, AlphaScreen, human; AID 1259310, 2017; 0.13% of 650,000 active; F-box/WD repeat-containing protein 7 (Homo sapiens), Q969H0; normalized activity (activation), % at 26.1 µM; AlphaScreen FBW7–phospho-cyclin E peptide binding, activator screen; in the data active = normalized activity above about 1.9%;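 note: purified mutant Fbw7 with reduced substrate affinity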
# GPR151 activ = activators of human GPR151, primary screen, cell-based, PathHunter beta-arrestin, luminescence; G-protein coupled receptor 151 (Homo sapiens), Q8TDV0; PathHunter beta-arrestin GPR151 cells; activation, % at 11.2 µM; 1% of 650,000 active; AID 1508602, 2020; in the data active = activation above about 4.9%;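 note: 0% = median of compound wells and 100% = cells with positive control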
# Target sequence (Q8TDV0 whole entry, looked up): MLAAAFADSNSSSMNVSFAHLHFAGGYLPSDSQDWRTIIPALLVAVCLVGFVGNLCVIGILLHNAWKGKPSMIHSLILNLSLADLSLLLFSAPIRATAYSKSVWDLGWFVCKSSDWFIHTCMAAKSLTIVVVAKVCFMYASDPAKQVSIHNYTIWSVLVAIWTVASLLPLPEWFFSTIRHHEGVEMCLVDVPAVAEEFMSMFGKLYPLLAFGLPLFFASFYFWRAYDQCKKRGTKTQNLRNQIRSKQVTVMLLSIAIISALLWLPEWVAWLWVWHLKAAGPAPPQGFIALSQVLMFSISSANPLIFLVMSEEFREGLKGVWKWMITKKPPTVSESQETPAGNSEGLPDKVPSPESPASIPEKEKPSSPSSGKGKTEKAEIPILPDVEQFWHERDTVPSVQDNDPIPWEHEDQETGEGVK
# TEAD-YAP inh = TEAD-YAP interaction inhibition, primary screen, TEAD-YAP interaction inhibitor project, luminescence, HEK-TIYL cells; AID 1259422, 2018; 1.4% of 640,000 active; inhibition, % at 9.12 µM; TEAD-Gal4/YAP UAS-luciferase luminescence; in the data active = inhibition above about 32%;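 note: 0% = median of test compound wells and 100% = reference inhibitor wells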
# MITF confirm = MITF inhibitors, retest of hits, confirmation, biochemical, AlphaScreen, triplicate | inhibition, % at 2.6 µM | AlphaScreen MITF homodimerization, biotin/His-MITF beads | shares compounds with MITF inh | 16% of 4,700 active;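 active = inhibition above a cutoff derived from the DMSO control wells, cut at about 28% in these data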;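 note: 0% = MITF dimer wells with DMSO only; inhibitors lower the bead chemiluminescence by keeping MITF from dimerizing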
# AS interf ctr = AlphaScreen optical interference compounds, counter-screen for MITF inhibitor project, biochemical, triplicate | shares compounds with MITF inh | LysRS AlphaScreen counterscreen, signal interference | inhibition, % at 2.6 µM | 7.6% of 4,700 active;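 active = inhibition above a cutoff derived from the DMSO control wells, cut at about 30% in these data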
# * marks the source's active call; other numbers are inactive results; x = no result given. A selection: hits, their analogues and other compounds. The true share with any hit is near 3.4%.
SMILES,MITF inh,FBW7 act,GPR151 activ,TEAD-YAP inh,MITF confirm,AS interf ctr
CCCCNCCOCCOc1ccc(Cl)cc1,80*,0,2,-3,-8,-4
CCn1c(N2CCCC(C(=O)NCC(C)O)C2)nc2ccccc21 (stereo unspecified),-4,0,1,4,x,x
CC(NCc1ccc([N+](=O)[O-])cc1)C1COc2ccccc2O1 (stereo unspecified),62*,0,0,-6,-12,-6
COc1cccc(CNC(=O)c2ccc3nc(-c4ccc(C)cc4)c(-c4ccc(C)cc4)nc3c2)c1,-5,0,0,4,x,x
CCCCCCSc1nc2sc3c(c2c(=O)n1-c1ccc(C)cc1)CC(C)(C)OC3,10,0,1,1,x,x
CCS(=O)(=O)N1CCN(C2CCCC2)CC1,34,0,3,-3,x,x
CN(CCc1ccccn1)Cc1ccc(Cl)cc1,83*,1,0,4,-2,0
COc1ccc([N+](=O)[O-])cc1NC(=O)c1ccc(C(C)(C)C)cc1,16,0,0,9,x,x
Cc1nc(NCCCn2ccnc2)cc(-c2cccc(C(F)(F)F)c2)n1,61*,-1,-1,-44,-4,18
O=[N+]([O-])c1cc2c(cc1CN1CCCCCC1)OCO2,52*,0,0,5,3,1
O=C(CNCCCO)Nc1ccccc1N1CCCCC1,57*,0,0,-2,7,18
COc1cc(Nc2nc(NCc3ccccc3)c3ncn(CCN4CCCC4=O)c3n2)cc(OC)c1OC,6,0,0,22,x,x
COc1ccc(OC)c(CN2CCN(C3CCCC3)CC2)c1,70*,0,-1,5,4,7
Cc1noc(C)c1-c1nc(NCCCN2CCCC2=O)c2ncn(Cc3ccc(C(F)(F)F)cc3)c2n1,2,0,0,22,x,x
N[C@H](Cc1cccc(F)c1)c1nc2ccc(-c3cn[nH]c3)cc2[nH]1,10,-1,0,-6,x,x
CCOC(=O)c1oc2c(C)c(O)ccc2c(=O)c1-c1nncn1-c1ccccc1,3,0,-1,2,x,x
CCOc1ccc2ccc(OCC)c(/C=C3/SC(=O)N(C)C3=O)c2c1,6,0,-1,-1,x,x
CSc1ccc(CN2CCN(S(=O)(=O)c3ccccc3[N+](=O)[O-])CC2)cc1,57*,0,-2,-1,10,17
COc1cc(CN2CCCN(C)CC2)cc2c1OCO2,39,1,1,12,x,x
O=C(CCSCCc1ccccn1)Nc1cccc([N+](=O)[O-])c1,4,0,0,-2,x,x
Cc1cc(C)c2nc(-n3nc(C)cc3NC(=O)C3CC3)sc2c1,1,0,-1,10,x,x
CC(C)N(C(=O)CNCCN1CCOCC1)c1ccccc1,72*,0,0,1,-5,1
Cc1cc(OCCN2CCNCC2)cc(C)c1Cl,62*,0,0,5,0,2
Cc1cnc(Nc2ccc(-n3ccnc3)cc2)nc1Nc1ccccc1,52*,0,2,37*,-13,-1
COc1cccc(CN2CCN(Cc3cccc(OC)c3OC)CC2)c1,74*,0,0,-2,17,19
SMILES,MITF inh,FBW7 act,GPR151 activ,TEAD-YAP inh,MITF confirm,AS interf ctr
O=C(Nc1nnc(-c2ccccc2)o1)c1ccc([N+](=O)[O-])o1,-14,0,1,11,x,x
COc1cc(CN2CCN(Cc3ccccc3Br)CC2)cc2c1OCO2,73*,0,-1,1,8,14
Cc1ccc(NC(=O)CN(c2ccc(I)cc2)S(C)(=O)=O)cc1,-19,0,-2,-64,x,x
COc1cc(Nc2nc(-c3ccc(N4CCOCC4)nc3)ncc2C)cc(OC)c1OC,5,0,-1,30,x,x
C=CCNCCOCCOc1cc(C)cc(C(C)C)c1,64*,0,2,0,11,19
COc1ccccc1C1CN(CC(=O)N(C)C(C)c2nccs2)Cc2ccccc2O1 (stereo unspecified),-7,0,-1,-2,x,x
COc1cc(Nc2ccc(NC(=O)c3cccc(F)c3)cc2)nc(C)n1,57*,0,1,15,-5,-6
COc1ccccc1N1CCN(C2CCN(Cc3ccc([N+](=O)[O-])cc3)CC2)CC1,57*,0,-1,14,-7,-5
COc1ccc(CN2CCN(CCOCCOc3ccccc3)CC2)c(OC)c1OC,75*,-1,0,6,-12,-3
O=C(c1cn(-c2ccccc2)nc1-c1ccc2c(c1)OCCO2)N1CCOCC1,58*,0,0,-5,1,14
CCOC(=O)C1=C(C)N=c2s/c(=C\c3cc(Cl)c(OC)c(OC)c3)c(=O)n2C1c1ccc(OCC)cc1 (stereo unspecified),51*,0,0,-2,-9,-7
O=C(CC1C(=O)NCCN1CCc1ccccc1)NC1CCCC1 (stereo unspecified),7,0,3,10,x,x
COc1ccc(C)cc1NC(=O)NCCc1ccc(F)cc1,-2,0,0,0,x,x
N#CC1=C(N)N(c2ccc(C(F)(F)F)cc2)C2CCCCC/C=C\2C1(C(F)(F)F)C(F)(F)F (stereo unspecified),-13,0,0,3,x,x
CC1=C(C(=O)OC(C)(C)C)C(c2ccc(Cl)cc2)C(C#N)=C(SCC(=O)Nc2cccc(Cl)c2)N1 (stereo unspecified),-4,0,-1,-11,x,x
Oc1c(C(Nc2ccccn2)c2cccc(F)c2)ccc2cccnc12 (stereo unspecified),0,0,0,21,x,x
O=C(c1ccncc1)N1CCN(Cc2ccc3c(c2)OCO3)CC1,87*,1,-1,-6,-1,1
O=C(c1cccc2ccccc12)N1CCN(Cc2cccnc2)CC1,60*,0,0,-2,10,19
CSc1nc(N)nc(SCC(=O)Nc2ccc(C)cc2)c1C#N,4,0,0,-1,x,x
CC1=C(C(=O)N2CCOCC2)C(c2ccc([N+](=O)[O-])cc2)C2=C(CC(C)(C)CC2=O)N1 (stereo unspecified),6,0,0,1,x,x
COc1ccc(/C=N/NC(=O)c2cc(-c3cccn3C)n[nH]2)cc1OC,78*,2.1*,-1,6,-6,17
COc1ccccc1N1CCN(C(=O)CS(=O)(=O)Cc2ccccc2)CC1,-1,0,-1,-3,x,x
O=[N+]([O-])c1cccc(CN2CCN(C3CCCC3)CC2)c1,76*,0,0,3,18,13
CCOC(=O)c1cnc2ccc(C)cc2c1NCCN1CCOCC1,-2,0,-1,-6,x,x
CCCN(CCC)S(=O)(=O)c1ccc(C(=O)Nc2sc3c(c2C(N)=O)CCN(CC)C3)cc1,71*,0,1,0,-2,-4
NCC(=O)N1CC(C(=O)Nc2nc3ccc(-c4cn[nH]c4)cc3s2)C(c2ccccc2)C1 (stereo unspecified),-11,0,-2,9,x,x
O=C(Nc1ccc(O)c(-c2nc3ccccc3s2)c1)c1ccccc1Oc1ccccc1,-7,0,1,-1,x,x
